AT treatment: qHTS Assay for Identifying a Potential Treatment of Ataxia-Telangiectasia; Potency, µM (highest dose often 57.5 µM), most hits filed as activators; F2112 A-T fibroblasts, KAP-1 phosphorylation AlphaLISA; neocarzinostatin DNA damage 30 min before lysis; hit rate 0.19% among 320,000; AID 485349, 2010; further: nearly all actives have a fitted effect of over 45% in size
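ATM-like activity read as KAP-1 phosphorylation via AlphaLISA donor/acceptor antibody pairs after lysis and 6 hr at 25C. Cells were ATM-null patient fibroblasts (F2112, hTERT), dosed 60 min, then exposed to the DSB inducer NCS for 30 min.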
LDHA block: qHTS assay for inhibitors of human lactate dehydrogenase; activity change, % (values are at about 110 or 230 µM); L-lactate dehydrogenase A chain (Homo sapiens), P00338; hit rate 0.15% among 480,000; purified LDHA, NADH/diaphorase-resazurin fluorescence; hits give low values; in the data active means activity change below about -30%; inconclusive means mostly about -25% to -30%
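Remaining NADH was detected by diaphorase (0.133 mg/mL) converting 37 µM resazurin to fluorescent resorufin, read at 0 and 20 minutes. The preceding 5-minute room-temperature reaction used 2 nM LDHA, 0.2 mM sodium pyruvate and 0.06 mM NADH at pH 7.4.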
Apoferritin bind: qHTS Assay for Identification of Novel General Anesthetics; Ferritin light chain (Equus caballus), P02791; apoferritin/1-aminoanthracene competitive binding, fluorescence; Potency, µM (highest dose often 77.5 µM), most hits filed as inhibitors; hit rate 0.074% among 350,000; AID 485281, 2010; further: nearly all actives have a fitted effect of over 20% in size
Target sequence (P02791 2-175 limits assumed): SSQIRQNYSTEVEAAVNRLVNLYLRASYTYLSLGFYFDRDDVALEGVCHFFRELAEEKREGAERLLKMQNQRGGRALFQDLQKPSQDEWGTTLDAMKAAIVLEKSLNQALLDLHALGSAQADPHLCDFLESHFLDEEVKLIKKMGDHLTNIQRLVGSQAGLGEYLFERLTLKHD
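Read-out: endpoint 1-AMA fluorescence, excitation 380 nm and emission 535 nm, after compounds sit 10 min at room temperature with 10 uM horse-spleen apoferritin in 50% saturated 1-AMA/PBS. Values come from four-parameter Hill fits.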
RGS4 inh: Inhibitors of Regulator of G Protein Signaling (RGS) 4: qHTS; Regulator of G-protein signaling 4 (Homo sapiens), P49798; Transcreener GDP fluorescence polarization, RGS4-accelerated GTP hydrolysis; Potency, µM (series often up to 114 µM), most hits filed as inhibitors; hit rate 0.039% among 390,000; AID 504845, 2011; further: nearly all actives have a fitted effect of over 75% in size
Target sequence (P49798 whole entry, looked up): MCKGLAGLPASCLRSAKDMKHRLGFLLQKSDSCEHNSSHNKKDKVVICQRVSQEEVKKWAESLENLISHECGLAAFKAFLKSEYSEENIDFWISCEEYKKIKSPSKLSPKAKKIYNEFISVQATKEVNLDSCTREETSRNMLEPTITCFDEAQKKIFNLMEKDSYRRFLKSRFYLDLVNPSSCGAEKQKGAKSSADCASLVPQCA
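MLSMR compounds (23 nl, pin-transferred) preincubated 10 min at room temperature with a 500nM (2x) first reagent, then RGS4 at 900nM (2x) plus Transcreener GDP mix added; fluorescence polarization (620/688 nm) read before and after 90 min at 30 °C.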
A number is an active result; 0 = inactive; ? = inconclusive; - = not tested or not shown; ! = a repeat was not active; [ ] = another dose, or the depositor's remark. Compounds with a hit are over-represented: about 0.35% of the library has one in this group of screens. Unless noted, the call rests on the fitted dose curve; in most records, active means well fitted curve in the direction sought with a large enough effect; inconclusive means small, poorly fitted or top-dose-only effect, or another doubt; inactive means no such curve, though single readings can be large; an effect the other way counts as inactive or inconclusive.

SMILES	AT treatment	LDHA block	Apoferritin bind	RGS4 inh
OCC1O[C@H]([S-])[C@H](O)[C@@H](O)[C@@H]1O.[Au+] (stereo partly drawn)	-	-	-	0.6µM
Cc1cc2nn(-c3ccc(F)cc3)nc2cc1N	0	0	0	?
COc1cccc(C(CNCC(O)CN2CCOCC2)c2c[nH]c3ccccc23)c1OC (stereo not drawn)	-	0	-	-
CC(=O)Nc1ccc(C=NNC(=O)c2ccc(NS(=O)(=O)c3cccs3)cc2)cc1	0	-33	-	0
CCn1nc(C(=O)Nc2nc(-c3ccc(NC(C)=O)cc3)cs2)c2ccccc2c1=O	-	-31	-	-
O=C(COC(=O)c1ccc(S(=O)(=O)NCc2ccco2)cc1)NC1CCCCCC1	0	0	35µM	0
COc1ccc(N2CCN(C(=O)CSc3ncn[nH]3)CC2)cc1	0	0	-	0
CCCC(=O)Nc1nn(CCC)c2nc3ccccc3cc12	28.2µM	0	0	0
CCCSc1oc(-c2ccccc2)nc1S(=O)(=O)c1ccccc1	-	0	-	-
CC(NC(=O)c1ccoc1)C(=O)Nc1cccnc1N1CCCCC1 (stereo not drawn)	-	0	-	-
Nc1nccnc1C(=O)NCC(O)c1ccc(F)cc1F (stereo not drawn)	-	0	-	-
CCCCC/C=C\CC1OC1C/C=C\C/C=C\CCCC(=O)O (stereo not drawn)	-	-	0	-
CCN1CCN(CCOc2ccccc2-c2ccccc2)CC1	0	-33.5	0	0
CC(C(=O)Nc1ccc(F)c(F)c1)N1CCN(C)CC1 (stereo not drawn)	0	-30	0	0
CC(=O)c1cccc(OC(C)C(=O)C(C#N)C(=O)NC2CC2)c1 (stereo not drawn)	-	0	-	-
C=CC[C@@H]1Cc2c(Br)ccc(Br)c2[C@@H](CC=C)N1	40µM	0	0	0
Cc1nn(C)c(C)c1CNCc1ccnc(N2CCOCC2)c1	-	0	-	-
O=C(NC1CC1)c1ccc(NC(=O)c2cc(-c3ccco3)nc3ccccc23)cc1	-	0	-	-
Cc1ccn2c(NC3CCCC3)c(-c3ccncc3)nc2c1	0	0	0	0
COCC(=O)n1nc(NCc2ccccc2Cl)nc1NCc1ccccc1Cl	-	-49	-	-
O=C1CC(C(F)(F)C(F)(F)C(F)(F)C(F)F)=Nc2ccccc2N1	0	0	50µM	0
CCOC(=O)N1CCN(C(=O)Nc2ccc3nc(C)c(C)nc3c2)CC1	40µM	0	0	0
CCOC(=O)C(C#N)=C1SC(C(=O)OCC)C(C(=O)OCC)S1 (stereo not drawn)	-	0	-	-
O=S(=O)(c1ccc2nc(NCCN3CCN(c4ccccc4F)CC3)ccc2c1)N1CCCC1	-	0	-	-
Cc1[nH]c2ccccc2c1N=Nc1cc(C(=O)O)cc(C(=O)O)c1	0	-34	0	0
SMILES	AT treatment	LDHA block	Apoferritin bind	RGS4 inh
O=C1NC(=S)SC1=Cc1ccc(F)cc1	-	0	-	0
Cc1c(Cl)cccc1S(=O)(=O)Nc1ccc2sc(NC(=O)c3ccccc3)nc2c1	-	0	-	-
CN(C)c1cccc(N=C2C=C(N3CCOCC3)CC(C)(C)C2)c1	0	-31.3	0	0
OCCN1CCN(C(=S)Nc2cccc(C(F)(F)F)c2)CC1	0	-32.8!	0	0
CC(=O)Nc1cccc(C(=O)/C=C/c2ccc(Br)cc2)c1	25µM	0	0	0
COc1ccc(C(=O)Nc2cccc(/C=C(/C#N)C(=O)NC3CC3)c2)cc1	-	0	-	-
CCN1CCN(CC(=O)Nc2c(OC)cccc2OC)CC1	0	-31.1	0	0
COc1ccc(-c2nc3cc([N+](=O)[O-])ccc3o2)cc1	0	0	0	0
COC(=O)c1ccc(CNCC(=O)Nc2ccc(C(=O)OC)cc2)cc1	-	0	0	0
CC(C)COc1ccc(C(=O)Nc2cccc3ncccc23)cc1	-	0	-	-
O=C(CNC(=O)c1ccc2c(c1)OCCO2)N/N=C/c1cccc(Br)c1	0	0	5.6µM	0
Oc1ccc(-c2csc(Nc3cccc(O)c3)n2)cc1	-	0	-	-
Cc1cc2[nH]c(C(=O)O)cc2c2ccccc12	-	0	-	-
COc1ccccc1N1CCN(C2CCN(C(=O)c3cccc(F)c3)CC2)CC1	0	-32	0	0
CCn1c(O)c(/C=C2\C=Nc3ccccc32)sc1=Nc1ccccc1	0	0	0	0
O=C1C=C(Nc2ccccc2)C(=O)c2ccccc21	0	0	0	0

Source: PubChem (National Center for Advancing Translational Sciences (NCATS))
